Conditions in all cases: concentration: 10 µM; 24 h
For assay [1], the system named is HCC1569. The assay is described as follows: cell number relative to DMSO (% of DMSO); higher = more cells (less growth inhibition / toxicity). In short, it runs like this: (§1)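 For HCC1569 and TDF cells, compounds at 10 µM were applied for 24 h at 37 °C in triplicate in 384-well plates. Cells were fixed in 3.7% formaldehyde, stained for H1.0 and with DAPI, and imaged at ×10 over six fields per well. The endpoint, H1.0 nuclear intensity or cell number, is shown as percent of the plate control using the median of replicates. Positional effects were smoothed for HCC1569 only.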

Assay [2] deals with TDF. The assay is described as above. In short, it runs like this:
as §1

The test system of assay [3] is TDF. Put plainly: H1.0 immunofluorescence intensity relative to DMSO (% of DMSO); higher = stronger H1.0 induction, active = 120 or more. In short, it runs like this:
as §1

Assay [4] relates to HCC1569. Put plainly: H1.0 immunofluorescence intensity relative to DMSO (% of DMSO); higher = stronger H1.0 induction, active = 140 or more. In short, it runs like this:
as §1

“And” between values parts separate entries of the source, which are not always exact repeats. Identical values can stand only once.
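For H1.0 immunofluorescence intensity relative to DMSO in this document: TDF is a line of transformed human dermal fibroblasts of mesenchymal origin.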
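For cell number relative to DMSO in this document: TDF denotes transformed human dermal fibroblasts of mesenchymal origin.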

As for `CC1(C)OC2CC3C4CC(F)C5=CC(=O)C=CC5(C)C4(F)C(O)CC3(C)C2(C(=O)CO)O1` (stereo not given) [Fluocinolone acetonide], the cell number was 101 with HCC1569 [1] and 96.3 in the assay with TDF [2]. In addition, the figures for the H1.0 immunofluorescence intensity with TDF [3] and with HCC1569 [4] were 88.2 (inactive) and 124 (inactive), respectively.
With `Nc1ncnc2c1ncn2C1OC(C(=O)NC2CC2)C(O)C1O` (stereo not given) [5'-(N-Cyclopropyl)carboxamidoadenosine], the cell number in the assay with HCC1569 [1] was 99.6; with TDF [2], 95.1. The H1.0 immunofluorescence intensity in the assay on TDF [3] is 97.8 (inactive); in the assay on HCC1569 [4], 93.6 (inactive).
For the molecule `NC(=S)c1ccc[n+](C2OC(COP(=O)([O-])OP(=O)(O)OCC3OC(n4cnc5c(N)ncnc54)C(OP(=O)([O-])O)C3O)C(O)C2O)c1.[Na+]` (stereo not given) [Thio-NADP sodium], the figures for the cell number in the assay on HCC1569 [1] and in the assay with TDF [2] were 94.1 and 100, respectively. Moreover, the H1.0 immunofluorescence intensity is 91.7 (inactive) in the assay with TDF [3] and 104 (inactive) with HCC1569 [4].
Regarding `Cl.O=c1cc(N2CCOCC2)oc2c(-c3ccccc3)cccc12`, the figures for the cell number in the assay with HCC1569 [1] and in the assay with TDF [2] were 87.7 and 91.7, respectively. In addition, the H1.0 immunofluorescence intensity in the assay on TDF [3] is 86.9 (inactive); in the assay on HCC1569 [4], 141 (active).
As for `CC(Cc1ccc(O)c(O)c1)C(C)Cc1ccc(O)c(O)c1` (stereo not given), the cell number in the assay with HCC1569 [1] was 72.5 and 72.1; with TDF [2] it was 108 and 87.9. The H1.0 immunofluorescence intensity with TDF [3] was 100 (inactive) and 95.2 (inactive); with HCC1569 [4], 116 (inactive) and 122 (inactive).
